This is part of a sample that, as a whole, favours compounds with a hit. Of some 83,000 tested, about 20% had one in any assay.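 Cells were grown in 96-well plates and exposed to the test compound at a single concentration for 48 hours; results are reported as percent growth, with values below 10 considered active.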 Unmarked numbers belong to inactive results. Activity calls are given as the source filed them.
These compounds were tested on ACHN renal (assay: NCI-60 one-dose screen, 48 h (100 = growth as untreated, 0 = no growth, -100 = all killed)). Details: 10 µM unless noted.

Row | Compound | growth
1 | CC(C)(C)N1CCC1CN (stereo not drawn) | 114%
2 | C=C1C(=O)O[C@H]2[C@H]1CC/C(COC(=O)c1cc3cc(OC)ccc3[nH]1)=C\CC[C@@]1(C)O[C@@H]21 | -93.9% (active)
3 | CC[C@]1(O)C[C@@H]2CN(CCc3c([nH]c4ccccc34)[C@@](C(=O)OC)(c3cc4c(cc3OC)N(C)[C@H]3[C@@](O)(C(N)=O)[C@H](O)[C@]5(CC)[C@@H]6C[C@@H]6CN6CC[C@]43[C@@H]65)C2)C1 | 33%
4 | Cc1nn(-c2ccc(F)cc2)c2ncnc(Nc3ccc(NC(=O)Nc4ccc(Cl)c(C(F)(F)F)c4)cc3)c12 | 3.49% (active)
5 | O=C(N/N=C/c1ccccc1O)c1ccccc1Nc1ccnc(C(F)(F)F)c1 | 5.8% (active)
6 | CC(=O)O[C@H]1[C@@H]2OC(=O)C(CSc3ccccc3)[C@@H]2C[C@H]2O[C@]2(C)CC/C=C(\C)CCC[C@@H]1C (stereo partly drawn) | 33.5%
7 | C#CCOc1ccc2ncnc(N3CCC(NC(=O)CCl)CC3)c2c1 | 57.6% [8.25 µM]
8 | CCC(=O)c1ccc(Cl)s1 | 107%
9 | O=C1CC[C@H](c2ccc(O)c3c2C(=O)[C@@H]2O[C@@H]2C3=O)c2cccc(O)c21 | -42% (active)
10 | COc1ccc(S(=O)(=O)N2CC3(COC3)C2)cc1NC(=O)c1[nH]c(C)c2c1CCCCC2=O | 60.4%
11 | O=C1/C(=C/c2ccc3c(c2)OCO3)SC(=S)N1CCc1ccc(O)cc1 | 97.2%
12 | Oc1ccccc1-c1nnc(CNc2ccc(Cl)cc2)o1 | 12.7%
13 | Cc1ccc(OC(=O)c2ccc(Cl)cc2)cc1 | 95.6%

From PubChem BioAssay (NCI)
